Results as given in PubChem BioAssay (NCATS).
Inconclusive results are not listed. Entries that show only a call come without a potency. Active and inactive are the calls of the source. Calls come from the whole dose curve; as a rule, active = well fitted inhibition curve with a large enough effect; inconclusive = small, poorly fitted or top-dose-only effect; inactive = no such curve, though single readings can be large or run the other way.

target: Cytochrome P450 3A4 (Homo sapiens) (UniProt P08684); assay: qHTS Assay for Inhibitors and Substrates of Cytochrome P450 3A4 (AID 884); settings: recombinant CYP3A4, Luciferin-PPXE luminescence; series mostly up to 57.1 µM; note: nearly all actives have a fitted effect of over 50% in size
In short: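 Luminescent readout of luciferin produced by CYP3A4 (20 nM) dealkylation of Luciferin-PPXE, 25 uM (its KM). NADPH-driven reaction ran 60 min at RT after 10 min compound preincubation; data scaled to 57 uM ketoconazole as 100% inhibition.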

Cytochrome P450 3A4 (Homo sapiens), sequence (P08684 whole entry, looked up): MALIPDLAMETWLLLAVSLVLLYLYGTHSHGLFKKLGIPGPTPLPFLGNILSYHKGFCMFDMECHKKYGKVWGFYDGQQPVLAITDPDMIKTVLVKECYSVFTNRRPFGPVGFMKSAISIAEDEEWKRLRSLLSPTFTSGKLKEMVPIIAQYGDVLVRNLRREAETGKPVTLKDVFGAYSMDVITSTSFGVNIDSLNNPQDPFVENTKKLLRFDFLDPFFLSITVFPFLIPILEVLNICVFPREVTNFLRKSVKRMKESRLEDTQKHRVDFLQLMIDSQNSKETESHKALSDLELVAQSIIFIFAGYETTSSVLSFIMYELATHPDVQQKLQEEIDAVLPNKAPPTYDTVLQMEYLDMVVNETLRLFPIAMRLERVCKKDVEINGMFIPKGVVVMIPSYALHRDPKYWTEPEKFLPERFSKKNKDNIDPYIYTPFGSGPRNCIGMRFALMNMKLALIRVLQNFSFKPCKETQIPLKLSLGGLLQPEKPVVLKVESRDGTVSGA

Structure (SMILES)	Potency
CNCCc1ccccn1	inactive
CN(C)CCOC(c1ccc(Cl)cc1)c1ccccn1 (stereo not given)	inactive
CCC(Cc1c(I)cc(I)c(N)c1I)C(=O)O (stereo not given)	inactive
CCCCC(CC)CN1CN(CC(CC)CCCC)CC(C)(N)C1 (stereo not given)	inactive
CC(C)NCC(O)c1ccc2ccccc2c1 (stereo not given)	inactive
C[N+]12CCC(CC1)C(OC(=O)C(O)(c1ccccc1)c1ccccc1)C2 (stereo not given)	inactive
CN(C)CCOC(=O)C(c1ccccc1)C1(O)CCCC1 (stereo not given)	inactive
CC(C(=O)O)c1cccc(Oc2ccccc2)c1 (stereo not given)	inactive
CCCCCN=C(N)N/N=C/c1c[nH]c2ccc(OC)cc12	inactive
O=C(O)CCNC(=O)c1ccccc1	inactive
Nc1ccc(C(=O)NCC(=O)O)cc1	inactive
Cc1cc(C)cc(OCC2CNC(=O)O2)c1 (stereo not given)	inactive
CC(=O)NO	inactive
CCCc1ncc(C[n+]2ccccc2C)c(N)n1	inactive
CCOC(=O)[C@H](CCc1ccccc1)N[C@@H](C)C(=O)N1[C@H](C(=O)O)C[C@H]2CCCC[C@@H]21	inactive
